Screens from PubChem BioAssay.
Lamin A splicing: changes lamin A minigene splicing in HeLa cells | HeLa LMNA splicing GFP/RFP minigene ratio, 48 h | actives 0.01% (n = 200,000) | Potency, µM (doses to about 46.1 µM), for inactives: at the highest dose ratio change, negative = inhibition, usual class: inhibitors | AID 1487; active means well fitted inhibition curve with a large enough effect in the signal ratio, with a control signal flat, not every such curve was filed as active; inconclusive means small, poorly fitted or top-dose-only effect, or effect the other way, or a change in a side signal; the % refers to the signal ratio
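S3 HeLa cells stably expressing lamin A-EGFP splicing minigene plus DsRed2, 600 cells/well, 48 h compound exposure at 37C. Laser-scanning cytometry; analysed as GFP (500-530 nm)/RFP (575-640 nm) total intensity ratio; 0.5% DMSO vehicle.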
KinaseGlo FLuc: Kinase-Glo luciferase inhibition (counter-screen) | Q27757 | Kinase-Glo luciferase, ATP luminescence, 8 min | Potency, µM (top dose mostly 38.3 µM), inactives show top-dose activity change, negative = inhibition, usual class: inhibitors | actives 0.28% (n = 200,000) | AID 1379; active means well fitted curve in the direction sought with a large enough effect; inconclusive means small, poorly fitted or top-dose-only effect, or another doubt; inactive means no such curve, though single readings can be large; an effect the other way counts as inactive or inconclusive; further: nearly all actives have a fitted effect of over 60% in size
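Recombinant Kinase-Glo luciferase, 10 uM ATP (linear range), luciferin; imidazole pH 7.2 / KCl / MgCl2 / Tween / BSA buffer; 8 min RT; luminescence.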
IMPase Li inh: cell-permeable IMPase inhibitors with lithium potentiation | CHO-M1 cells, IP1 TR-FRET (IP-One), carbachol + lithium | actives 0.35% (n = 210,000) | Potency, µM (titrated, usually from 59.4 µM), for inactives: top-dose activity, negative = IMPase inhibition, hits mostly inhibitors; active means well fitted curve in the direction sought with a large enough effect; inconclusive means small, poorly fitted or top-dose-only effect, or another doubt; inactive means no such curve, though single readings can be large; an effect the other way counts as inactive or inconclusive;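 further: IP1 builds up when IMPase is blocked and the TR-FRET signal falls; plate controls were basal vehicle for no effect and high inhibitor control for full effect; nearly all actives have a fitted effect of over 50% in size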
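Test compounds were applied to CHO-M1 cells previously cultured for 16–30 h at 2000 per well. A small lithium amount accompanied them; after 30 min at 37C, IP1 was quantified by TR-FRET.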
HPGD inh: inhibitors of human 15-hydroxyprostaglandin dehydrogenase (HPGD); purified HPGD, NADH fluorescence kinetic, PGE2 substrate; Potency, µM, for inactives: at the top dose activity change, negative = inhibition, usual class: inhibitors; P15428; actives 4.3% (n = 150,000)
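20 nM HPGD preincubated 15 min at room temperature with compound in 50 mM Tris-HCl pH 8, 0.01% Tween 20. Started with 1 mM NAD+ and 30 uM prostaglandin E2; NADH fluorescence (360/450 nm) read 5 times over 30-s intervals, last minus first.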
ALDH1A1 inh: inhibitors of human aldehyde dehydrogenase 1A1. P00352. Purified ALDH1A1, NADH fluorescence, propionaldehyde substrate. Potency, µM (titrated, usually from 75.3 µM), for inactives: top-dose activity, negative = inhibition, hits mostly inhibitors. actives 7.3% (n = 220,000);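 further: plate controls were no enzyme wells and a reference inhibitor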
Target sequence (P00352 whole entry, looked up): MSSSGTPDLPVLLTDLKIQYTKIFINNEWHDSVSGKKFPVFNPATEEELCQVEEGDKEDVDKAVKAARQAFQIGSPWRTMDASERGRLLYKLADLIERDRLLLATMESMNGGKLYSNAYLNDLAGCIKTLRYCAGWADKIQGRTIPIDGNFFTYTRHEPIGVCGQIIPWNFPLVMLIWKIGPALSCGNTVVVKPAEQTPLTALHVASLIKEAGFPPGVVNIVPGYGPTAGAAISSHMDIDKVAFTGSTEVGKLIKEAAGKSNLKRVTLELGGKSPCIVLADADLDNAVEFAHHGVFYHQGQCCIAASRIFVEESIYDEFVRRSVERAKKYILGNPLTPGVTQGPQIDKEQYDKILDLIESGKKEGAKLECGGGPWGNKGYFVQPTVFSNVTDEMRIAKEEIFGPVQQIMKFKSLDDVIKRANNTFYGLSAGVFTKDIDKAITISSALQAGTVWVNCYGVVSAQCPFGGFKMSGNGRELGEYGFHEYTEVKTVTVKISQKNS
An asterisk follows results filed as active; ? = inconclusive; . = not tested or not shown; [ ] = another dose, or the depositor's remark. An excerpt weighted towards active compounds, which were near 9% of everything screened. Unless noted, the call rests on the fitted dose curve; in most records, active means well fitted inhibition curve with a large enough effect (not every such curve was filed as active); inconclusive means small, poorly fitted or top-dose-only effect, or another doubt; inactive means no such curve, though single readings can be large or run the other way. Unless noted, on the % scale 0 is the no-effect control and ±100 the full control effect; potency means the concentration at half of the fitted maximal effect.

SMILES	Lamin A splicing	KinaseGlo FLuc	IMPase Li inh	HPGD inh	ALDH1A1 inh
CCOC(=O)c1ccc(NC(=O)NC2CC3CCC(C2)N3Cc2nnnn2Cc2ccco2)cc1 (stereo not drawn)	8%	-3%	-1%[38.3 µM]	0%	13µM*
NC(=S)n1[nH]c(-c2ccc([N+](=O)[O-])cc2)c(N=Nc2cccc([N+](=O)[O-])c2)c1=O	?	3%	16%	.	25µM*
COc1ccc2c(c1OC)C(=O)N1c3ccccc3N=C(c3ccc([N+](=O)[O-])cc3)CC21 (stereo not drawn)	-13%	1%	9%	35µM*	10µM*
CCOC(=O)c1[nH]cc(-c2ccccc2)c1N1CCOCC1	-19%	-1%	20%[38.3 µM]	4µM*	2.8µM*
NCCC[C@@H](CC(=O)N[C@@H]1CCCC[C@H]1C(=O)N[C@H](CC(=O)N[C@@H](CCC(=O)O)CC(=O)O)Cc1c[nH]c2ccccc12)NC(=O)C[C@H](Cc1c[nH]c2ccccc12)NC(=O)[C@@H]1CCCC[C@H]1N	.	2%	12%	-12%	?
Cc1ccccc1-c1nnc(SCc2ccccc2)o1	9%	2%	27%[38.3 µM]	22µM*	5%
N[C@H](C(=O)O)c1ccc(C(=O)O)cc1	.	0%	-9%	-21%	8%
Cc1cccc(NS(=O)(=O)c2cc([N+](=O)[O-])ccc2C)n1	6%[46 µM]	6%	3%	.	6%
COc1ccc(C(=O)c2cc3ccc(O)cc3oc2=O)cc1	-6%	-20%	-6%[38.3 µM]	-28%	2%
CC1(C)CC2(CCO1)OC(=O)CC2C(=O)Nc1ccccc1Cl (stereo not drawn)	.	0%	-3%	.	-7%
CCOC(=O)c1cccc(NC(=O)c2sc3nc[nH]c(=O)c3c2C)c1	16%[46 µM]	.	.	.	.
Cc1ccc(N2C(=O)C3C4C=CC(CNC(=S)N5CCN(c6cccc(C)c6)C(C)C5)(O4)C3C2=O)cc1 (stereo not drawn)	?	2%	0%	.	1.6µM*
Oc1c(C(c2cccs2)N2CCN(c3ccccc3)CC2)ccc2cccnc12 (stereo not drawn)	?	5%	-7%[38.3 µM]	1.8µM*	2µM*
CCCn1c(-c2ccc(F)cc2)nc2c(NCCCN3CCCCC3C)nc(C)nc21 (stereo not drawn)	.	-2%	3%	-26%	?
CCCCN(C)CCCNC(=O)c1cc(=O)[nH]c2ccc(S(=O)(=O)N3CCCCC3)cc12	-10%[46 µM]	.	.	.	.
O=C(c1cccs1)c1ccc(-c2cccs2)s1	?	7.9µM*	2%[38.3 µM]	?	?
COc1cccc(N2CCN(C(=O)c3cnc4c(C)cccn4c3=O)CC2)c1	7%[46 µM]	.	.	.	.
O=C1CSC(=Nc2ccccc2Cl)N1	3%	8%	-9%[38.3 µM]	16µM*	?
COc1ccc(/C=C2/C(=O)N(CC3CCCO3)C(=S)N2C)c(OC)c1 (stereo not drawn)	8%	1%	12%[38.3 µM]	-18%	13µM*
Cc1cccc(N2CCN(C(=S)c3ccc([N+](=O)[O-])cc3)CC2)c1	?	-1%	23%	7.9µM*	2.5µM*
COc1cc(/C=N/NC(=O)CCC(=O)NCc2ccccc2)cc(OC)c1OC	?	-5%	0%	-6%	2%
CCOc1cc(/C=C/C(=O)c2ccc(C)cc2)ccc1OCC(=O)N(C)C	?	1%	0%	-7%	?
COc1ccc(CNc2ncnc3c2nc2n3CCCC2)cc1	12%[46 µM]	.	.	.	.
CCOC(=O)CSc1nnc(CSc2nc3sc4c(c3c(=O)[nH]2)CCC4)n1C	2%	1%	-1%[38.3 µM]	8.9µM*	-6%
COC(=O)CSc1nnnn1-c1ccccc1	16%	-5%	-11%[38.3 µM]	-4%	3%
SMILES	Lamin A splicing	KinaseGlo FLuc	IMPase Li inh	HPGD inh	ALDH1A1 inh
COc1cccc(S(=O)(=O)NCc2ccc(C(=O)NCC3CCCO3)cc2)c1 (stereo not drawn)	-1%	1%	-8%[38.3 µM]	16µM*	14µM*
CCn1cc(C(=O)OCC(=O)Nc2ccc(C(C)C)cc2)c(=O)c2ccc(C)nc21	-11%[46 µM]	3%	-2%	.	14µM*
O=C(Oc1ccc(OC(=O)c2ccco2)c(S(=O)(=O)c2ccc(Br)cc2)c1)c1ccco1	?	-1%	14%[38.3 µM]	28µM*	?
Cc1cc(NC(=O)c2ccccc2)sc1C	4%	11µM*	-8%[38.3 µM]	-19%	-15%
Cc1ccc(S(=O)(=O)NCC2CCC(C(=O)NCc3ccco3)CC2)cc1 (stereo not drawn)	15%	0%	11%[38.3 µM]	-16%	2.8µM*
COC(=O)c1c(NC(=O)/C=C/C(=O)O)sc(C)c1-c1ccc(C(C)C)cc1	?	0%	1%	.	7.9µM*
COc1cccc(NC(=S)/C(=C(\[O-])c2ccc(C)c([N+](=O)[O-])c2)[n+]2ccccc2)c1	-5%	-6%	17%[38.3 µM]	-16%	?
COc1cc(/C=N\NC(=O)C2CC3C=CC2C3)ccc1O (stereo not drawn)	-2%	-1%	1%	-17%	5%
COc1ccc(N2CCN(C(=O)/C=C/c3ccco3)CC2)cc1	?	-4%	7%	.	22µM*
Cc1ccc(C)c(S(=O)(=O)N2CCN(C(C(=O)Nc3ccc(F)cc3)c3ccccc3)CC2)c1 (stereo not drawn)	-13%	-1%	5%	-13%	11µM*
CC(C)Cc1nnc(NC(=O)Cc2ccccc2[N+](=O)[O-])s1	-6%	-1%	3%	32µM*	?
O=C(/C=C/c1ccc(S(=O)(=O)NCc2ccco2)cc1)NCc1ccccc1Cl	5%	.	.	.	28µM*
Cc1cc(C)c2c(c1)cc(C)c1nnc(SCC(=O)Nc3ccc(S(=O)(=O)N4CCCCC4)cc3)n12	?	-1%	11%	-7%	20µM*
Cc1ccc(SCC(=O)Nc2ccc(S(N)(=O)=O)cc2)cc1	.	2%	-5%	.	-4%
Cc1sc2nc(C3CC3)nc(SCC(=O)N3CCc4ccccc4C3)c2c1C	-13%	1%	46%[38.3 µM]	?	14µM*
Cc1cc2c(c(=O)o1)[C@H](O)[C@H]1O[C@@H]1C2=O	.	.	.	.	-9%[13.5 µM]
COc1c(O)c(O)cc2c1oc1c3ccccc3oc(=O)c21	.	2%	-3%	13µM*	?
COc1cc(Cl)cc(C2NC(=S)NC(c3ccccc3)=C2C(C)=O)c1OCC(=O)O (stereo not drawn)	.	.	-3%	.	-10%
CC(=O)Oc1ccc(C(=O)O)c(OC(C)=O)c1	.	.	.	.	-2%
COc1ccccc1NC(=O)CN(Cc1ccco1)C(=O)c1ccc(Cl)nc1	5%[46 µM]	-1%	7%	.	16µM*
Cc1ccc(-c2noc(CCC(=O)N3CCCC3)n2)cc1	?	-3%	-5%[38.3 µM]	25µM*	0%
COc1ccc(CNc2cc(-c3ccccc3C)ncn2)c(OC)c1	?	.	25%	.	-13%
S=c1[nH]nc(CNc2ccc(Cl)cc2)n1Cc1ccccc1	3%[46 µM]	0%	4%	.	11%
CCCCn1c(=O)nc2n(-c3ccc(Cl)cc3)c3ccccc3cc-2c1=O	9%	2%	1%	?	?
